High-throughput results: PubChem, National Center for Advancing Translational Sciences (NCATS)
G9a block = qHTS Assay for Inhibitors of Histone Lysine Methyltransferase G9a. Potency, µM (top dose mostly 102 µM), inactives show top-dose activity, negative = inhibition, most hits filed as inhibitors. Histone-lysine N-methyltransferase EHMT2 (Homo sapiens), Q96KQ7. 8.8% of 350,000 active. G9a H3K9 monomethylation, AlphaScreen, 2 h. AID 504332, 2011; also: % is scaled to controls: 0 for no effect and ±100 for the full control effect; nearly all actives have a fitted effect of over 75% in size
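Readings reflect AlphaScreen signal from monomethyl-H3K9 antibody detection. HMT at 20 nM; substrate b-H3K9 500 nM; cofactor SAM 20 uM; 2 h RT reaction; compounds tested as titrations in qHTS with 15 min preincubation.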
Sfp inh = qHTS Assay for Inhibitors of Bacillus subtilis Sfp phosphopantetheinyl transferase (PPTase); 3.5% of 310,000 active; 4'-phosphopantetheinyl transferase ffp (Bacillus subtilis), Q9F4F7; Biochemical Sfp PPTase activity, qHTS; Potency, µM, for inactives: largest response in the series, negative = inhibition, most hits filed as inhibitors;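 also: the enzyme is Sfp with the accession as filed and its product quenches rhodamine fluorescence; 0% = enzyme reaction without inhibitor and -100% = no enzyme wells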
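Sfp 15 nM + cpd, 15 min RT; start w/ rhodamine-CoA 5 uM, BHQ-2-YbbR 12.5 uM (final); 50 mM Hepes pH 7.6, 10 mM MgCl2, 0.01% NP-40, 0.01% BSA; read 525/598 nm at 0 and 30 min.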
ALOX12 inh = Primary qHTS assay for inhibitors of human arachidonate 12S-lipoxygenase (ALOX12): Round 2; purified 12hLO, xylenol orange hydroperoxide absorbance; Potency, µM (top dose mostly 108 µM), inactives show at the top dose activity change, negative = inhibition, actives largely listed as inhibitors; 1.1% of 580,000 active; AID 1671190, 2021; also: % is scaled to controls: 0 for no effect and ±100 for the full control effect
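Purified human 12hLO at 150 nM in 25 mM Hepes, 0.01% Triton X-100, pH 7.0, preincubated 15 min at room temperature with compound. Reaction started with 40 uM arachidonic acid, 30 min at room temperature. Hydroperoxide measured by Fe-xylenol orange, 573/405 nm absorbance ratio.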
HP1b chromo inh = HTS for Inhibitors of HP1-beta Chromodomain Interactions with Methylated Histone Tails; AlphaScreen HP1-beta / biotin-H3K9me3 peptide binding; Potency, µM (titrated, usually from 114 µM), for inactives: at the top dose activity change, negative = inhibition, actives largely listed as inhibitors; AID 540317, 2011; 0.56% of 390,000 active; also: nearly all actives have a fitted effect of over 70% in size
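AlphaScreen: HP1-beta (50 nM) preformed 30 min with biotin-H3(1-18)K9me3 peptide (50 nM) in PBS pH 7.4, 0.01% Tween-20. Compound added for 30 min at RT, then streptavidin donor/nickel chelate acceptor beads (10 ug/mL) for 30 min.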
JMJD2A Tudor = qHTS Assay for Inhibitors of JMJD2A-Tudor Domain; Lysine-specific demethylase 4A (Homo sapiens), O75164; AlphaScreen JMJD2A-Tudor / H3K4me3 peptide binding; Potency, µM (highest dose often 114 µM), for the others: at the highest dose activity change, negative = inhibition, actives largely listed as inhibitors; 4.4% of 390,000 active; also: % is scaled to controls: 0 for no effect and ±100 for the full control effect; nearly all actives have a fitted effect of over 50% in size
BAZ2B block = qHTS Assay for Inhibitors of BAZ2B; 4.4% of 360,000 active; AID 504333, 2011; Potency, µM (doses to about 114 µM), without a hit: at the top dose activity change, negative = inhibition, hits mostly inhibitors; AlphaScreen BAZ2B-H3K14Ac peptide displacement; also: % is scaled to controls: 0 for no effect and ±100 for the full control effect; nearly all actives have a fitted effect of over 60% in size
Target sequence (Q9UIF8 whole entry, looked up): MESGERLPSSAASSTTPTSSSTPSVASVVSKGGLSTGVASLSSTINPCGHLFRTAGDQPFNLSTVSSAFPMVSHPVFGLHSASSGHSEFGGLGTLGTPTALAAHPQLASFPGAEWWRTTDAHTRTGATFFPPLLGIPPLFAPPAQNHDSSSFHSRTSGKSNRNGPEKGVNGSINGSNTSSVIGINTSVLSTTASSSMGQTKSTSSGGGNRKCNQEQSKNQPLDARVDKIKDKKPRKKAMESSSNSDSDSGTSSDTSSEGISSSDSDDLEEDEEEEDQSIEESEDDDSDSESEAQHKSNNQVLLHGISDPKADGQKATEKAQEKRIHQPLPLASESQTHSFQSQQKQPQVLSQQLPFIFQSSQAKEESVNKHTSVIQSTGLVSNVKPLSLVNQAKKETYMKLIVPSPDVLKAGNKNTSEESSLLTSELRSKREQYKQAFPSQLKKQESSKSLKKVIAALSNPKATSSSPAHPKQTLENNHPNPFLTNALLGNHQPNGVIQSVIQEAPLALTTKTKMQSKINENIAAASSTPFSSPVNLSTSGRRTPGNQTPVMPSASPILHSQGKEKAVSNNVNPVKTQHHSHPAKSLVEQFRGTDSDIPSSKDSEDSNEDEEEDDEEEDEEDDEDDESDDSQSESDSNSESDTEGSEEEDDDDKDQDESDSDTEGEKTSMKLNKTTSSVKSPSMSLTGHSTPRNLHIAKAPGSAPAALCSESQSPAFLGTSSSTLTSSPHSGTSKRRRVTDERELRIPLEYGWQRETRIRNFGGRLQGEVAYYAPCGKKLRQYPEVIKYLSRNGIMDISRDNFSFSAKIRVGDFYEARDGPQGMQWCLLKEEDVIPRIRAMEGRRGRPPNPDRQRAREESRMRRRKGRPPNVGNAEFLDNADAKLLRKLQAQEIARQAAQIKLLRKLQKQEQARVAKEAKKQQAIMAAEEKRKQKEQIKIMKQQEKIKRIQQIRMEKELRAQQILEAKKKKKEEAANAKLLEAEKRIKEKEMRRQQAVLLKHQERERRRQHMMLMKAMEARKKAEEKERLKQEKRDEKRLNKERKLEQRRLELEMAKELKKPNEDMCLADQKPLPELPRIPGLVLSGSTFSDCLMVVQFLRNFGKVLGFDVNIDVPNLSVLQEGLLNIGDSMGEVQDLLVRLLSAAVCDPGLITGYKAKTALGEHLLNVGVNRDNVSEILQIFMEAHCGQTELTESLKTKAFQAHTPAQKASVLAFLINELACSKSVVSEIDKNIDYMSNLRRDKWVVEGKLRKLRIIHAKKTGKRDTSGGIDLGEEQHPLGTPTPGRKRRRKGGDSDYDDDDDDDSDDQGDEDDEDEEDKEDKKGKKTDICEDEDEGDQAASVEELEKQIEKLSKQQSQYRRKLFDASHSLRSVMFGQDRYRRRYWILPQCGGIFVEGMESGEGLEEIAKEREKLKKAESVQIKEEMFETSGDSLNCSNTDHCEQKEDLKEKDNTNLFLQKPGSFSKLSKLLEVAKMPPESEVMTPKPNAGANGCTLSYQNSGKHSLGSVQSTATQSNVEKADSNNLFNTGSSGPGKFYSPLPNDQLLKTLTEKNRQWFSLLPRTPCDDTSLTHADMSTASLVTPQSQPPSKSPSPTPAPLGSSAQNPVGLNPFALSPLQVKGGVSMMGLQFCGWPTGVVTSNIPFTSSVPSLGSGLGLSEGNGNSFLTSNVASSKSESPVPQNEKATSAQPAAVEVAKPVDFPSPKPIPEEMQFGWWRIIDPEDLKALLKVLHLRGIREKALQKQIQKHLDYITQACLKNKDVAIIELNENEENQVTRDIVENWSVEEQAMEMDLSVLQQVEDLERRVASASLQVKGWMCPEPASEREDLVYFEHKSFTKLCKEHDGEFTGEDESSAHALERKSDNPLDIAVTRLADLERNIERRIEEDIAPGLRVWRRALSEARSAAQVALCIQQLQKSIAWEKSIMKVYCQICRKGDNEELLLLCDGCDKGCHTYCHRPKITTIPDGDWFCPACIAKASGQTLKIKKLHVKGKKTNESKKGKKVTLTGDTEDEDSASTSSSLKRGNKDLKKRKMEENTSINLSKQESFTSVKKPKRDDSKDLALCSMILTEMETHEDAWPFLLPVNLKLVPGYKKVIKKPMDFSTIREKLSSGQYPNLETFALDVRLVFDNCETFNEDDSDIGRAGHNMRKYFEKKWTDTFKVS
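Complex of BAZ2B and biotin-H3K14Ac (50 nM apiece) forms over 30 min at RT, then faces library compounds up to 110 uM for another 30 min; AlphaScreen beads added, 20 min dark incubation, luminescence read.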
* hit, by the source's call; ? = inconclusive; · = not tested or not shown; ! = not active in a repeat; [ ] = remark or other dose. Rows were chosen to be rich in hits. Some 8.7% of all compounds tested hit in one or more screens of this group. Calls follow the shape of the dose curve; as a rule, active = well fitted curve in the direction sought with a large enough effect; inconclusive = small, poorly fitted or top-dose-only effect, or another doubt; inactive = no such curve, though single readings can be large; an effect the other way counts as inactive or inconclusive. Potency is read from the fitted curve at half-maximal effect.

SMILES	G9a block	Sfp inh	ALOX12 inh	HP1b chromo inh	JMJD2A Tudor	BAZ2B block
CCN(CC)[C@H]1[C@@H]2OC[C@@H](O2)[C@@H](NCc2ccc(OC(F)(F)F)cc2)[C@@H]1O	·	·	14%[176 µM]	·	·	·
O=C(NC1CCCCC1)C(c1ccc(F)cc1)N(Cc1ccco1)C(=O)c1ccccn1 (stereo unspecified)	22%[12.7 µM]	19%	-17%	17%	-19%	-20%
CN1CCc2c(n(CC(O)CN3C(=O)c4ccccc4S3(=O)=O)c3ccccc23)C1=O (stereo unspecified)	-27%[59 µM]	8%	28%	16%	-30%	-5%
O=c1/c(=C\c2ccc(O)cc2)sc2n1C(c1ccccc1)C(c1ccccc1)=NN=2 (stereo unspecified)	45µM*	50µM*	?	-6%	-30%	-31%[57.1 µM]
O=C1Nc2ccccc2/C1=N\N=C\c1ccc(O)c(O)c1	·	?	?	32µM*	?	40µM*
Cc1ccccc1CN1C(=O)C(C)Sc2ccc(-c3ccco3)cc21 (stereo unspecified)	·	·	16µM*	·	·	·
CC1CCc2nc(NC(=O)CN3CCOCC3)sc2C1 (stereo unspecified)	35%[12.7 µM]	5%	?	26%	-11%	2%
O=C1Nc2ccccc2CC12CCN2Cc1ccsc1 (stereo unspecified)	·	·	-10%[176 µM]	·	·	·
CC1(CCc2ccccc2)NC(=S)N(c2ccc(Cl)cc2)N1 (stereo unspecified)	10µM*	-86%	?	34%	?	79µM*
Cc1ccc(CNC(=O)CC2=C3CCCCC3N(C(C)C)C2=O)o1 (stereo unspecified)	·	·	3%	·	·	·
O=C(O)C1Cc2ccccc2CN1C(=O)c1ccco1 (stereo unspecified)	13%[0.501 µM]	1%	-13%	31%	?	0%
Cc1cc[n+](CC[n+]2ccc(C)cc2)cc1	15%[12.7 µM]	·	13%	25%	-18%	-8%
CCn1c(CCNC(=O)c2ccc(C)cc2)n[nH]c1=S	?	-11%	-10%	-38%	6.3µM*	9%
Brc1ccccc1/C=N/N1CCCCC1	-5%[2.33 µM]	6%	·	-29%	?	?
COc1ccc(CC(=O)NCc2n[nH]c(=S)n2-c2ccccc2OC)cc1	35µM*	11%	-21%	52%	14µM*	·
CC1=NN(c2ccccc2)C(=O)/C1=C\c1sccc1C	?	-3%	0%	?	?	7.1µM*
COC(=O)c1ccc2c(c1)NC(=O)C(N1CCOCC1)S2 (stereo unspecified)	12%	13%	-7%	20%	-3%	2%
Cc1cc(Cl)cc(Cl)c1OCCCCN(C)C	8.9µM*	-7%	-21%	?	45µM*	-35%
COc1ccc(C(NC(=O)CSc2ccc3c(c2)OCCCO3)c2ccc(OC)cc2)cc1	·	·	14%	·	·	·
O=C(CSc1nnc(-c2ccc(F)cc2)o1)N1CCCc2ccccc21	10µM*	·	0%	5%	-5%	-8%
Cc1cnc(C(=O)N2CCC3(CC2)c2[nH]c4ccccc4c2CCN3C)cn1	·	·	27%	·	·	·
COCCCNC(=O)c1oc2ccc(S(=O)(=O)N3CCOCC3)cc2c1C	4%[59 µM]	13%	-13%	-8%	89µM*	1%
COc1ccc(/C=N/N=C2/NC(=O)C(CC(=O)O)S2)cc1OCc1ccc(Cl)cc1Cl (stereo unspecified)	79µM*	-26%	-28%	-17%	?	50µM*
Cc1nc2ccccc2c(=O)n1NC(=O)c1ccco1	-9%[59 µM]	5%	30%	57%	-6%	-1%
O=C(c1cc(-c2ccco2)on1)N1CCc2ccccc2C1	11µM*	45µM*	18µM*	-16%	50µM*	25µM*
SMILES	G9a block	Sfp inh	ALOX12 inh	HP1b chromo inh	JMJD2A Tudor	BAZ2B block
Oc1cccc(Nc2nc(-c3ccccc3)nc3ccccc23)c1	-30%[59 µM]	-10%	40µM*!	20%	-16%	0%
CCOC(=O)c1c(NC(=O)COc2ccc(OC)cc2)sc(C(=O)N(CC)CC)c1C	-38%[59 µM]	·	-11%	13%	-16%	?
C/C=C/Cn1c(SCC(=O)OCC)nc2c1c(=O)[nH]c(=O)n2C	·	·	1%	·	·	·
O=C(O)c1cc(-c2ccc(N3CCOCC3)cc2)nn1-c1ccc(F)cc1F	45µM*	13%	?	17%	-14%	4%
COc1cc2c(cc1NC(=O)c1cccc([N+](=O)[O-])c1)oc1ccccc12	50µM*	-6%	84%	-14%	-17%	4%
Cc1cc(/C=C2/C(=N)N3C(=NC2=O)SN=C3S(C)(=O)=O)c(C)n1-c1ccccc1F	50µM*	-4%	?	-12%	?	45µM*
C/C(=N/Nc1ccc([N+](=O)[O-])cc1)c1c[nH]c2ccccc12	?	6%	?	?	?	40µM*
CC(C)(C)NC(=O)c1csc(C(O)c2ccc(C(C)(C)C)cc2)n1 (stereo unspecified)	·	·	-8%	·	·	·
Cc1ccc(NC(=O)CN2CCN(C(=O)CN(C)Cc3cnn(-c4ccccc4)c3)CC2)cc1	·	·	-53%	·	·	·
CCOC(=O)C1=C2NC(=O)c3ccccc3N2C(=O)C1	7.9µM*	-22%	-15%	?	?	-28%
COC(=O)C1=C(C)N=C2SC=C(CC(=O)NCC3CCCO3)N2C1c1ccc(C)cc1C (stereo unspecified)	·	·	37%	·	·	·
Cc1sc(NC(=O)COc2ccccc2)c(C#N)c1C	10µM*	22µM*	?	?	-22%	-21%
CCCSC1=C(C#N)C(c2ccccc2C)CC(=O)N1 (stereo unspecified)	25µM*	?	?	33%	-8%	7%
COC1CN(C2CCN(C(=O)CC(C)C)CC2)C12CCOCC2 (stereo unspecified)	·	·	10%	·	·	·
COc1cc2c(cc1NC(=O)CSc1ccccn1)oc1ccccc12	-5%[59 µM]	45µM*	0%	16%	-8%	4%
Cc1cc(O)c(C=O)c2c1C(=O)Oc1c(C)c(O)c3c(c1O2)C(O)OC3=O (stereo unspecified)	?	-67%	·	·	·	·
